Assay outcomes (PubChem BioAssay)
A selection: hits, their analogues and other compounds. The true share with any hit is near 2.1%.
PrP UTR inh = suppresses PrP 5' UTR mRNA reporter expression | 0.35% of 340,000 active | inhibition, % (test concentration not listed) | cell-based PrP 5' UTR mRNA reporter, plate reader; in the data active means inhibition above about 52%
MazF activator = activators of E. coli MazEF toxin-antitoxin RNase; P0AE70; FAM/BHQ RNA-DNA oligo cleavage fluorescence, 5 h; activation, % at 20 µM; 0.32% of 350,000 active; in the data active means activation above about 50%
Target sequence (P0AE70 whole entry, looked up): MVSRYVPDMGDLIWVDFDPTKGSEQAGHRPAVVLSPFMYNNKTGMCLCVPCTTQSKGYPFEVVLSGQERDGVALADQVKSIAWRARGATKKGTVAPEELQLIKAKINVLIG
PfHsp40 yeast = restores yeast growth despite PfHsp40 toxicity; S. cerevisiae expressing PfHsp40, growth rescue, ATP luminescence; growth rescue, % at 12.5 µM; 0.68% of 340,000 active; AID 504582; in the data active means growth rescue above about 28%, passing the limit was not always enough; inconclusive means no clear call, values can overlap the other calls;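 further: yeast W303a lacking pdr1 and pdr3 grown in galactose medium; growth measured after three days at 30 °C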
BJeLR viability = BJeLR cell viability loss; BJeLR (HRASV12) viability, CellTiter-Glo ATP luminescence, 48 h; 0.17% of 300,000 active; inhibition, % (no concentration beside the values); in the data active means inhibition above about 50%; inconclusive means no clear call, values can overlap the other calls
PrPC TRFRET = inhibitors of human cell surface prion protein PrPC. TR-FRET read-out. inhibition, % at 13.8 µM. 0.43% of 370,000 active. AID 720596; in the data active means inhibition above about 24%
VHR inh abs = inhibitors of human VHR1 phosphatase (DUSP3). P51452. recombinant VHR phosphatase, pNPP absorbance. inhibition, % at 13.3 µM. 0.52% of 290,000 active. AID 1654; in the data active means inhibition above about 50%
Target sequence (P51452 whole entry, looked up): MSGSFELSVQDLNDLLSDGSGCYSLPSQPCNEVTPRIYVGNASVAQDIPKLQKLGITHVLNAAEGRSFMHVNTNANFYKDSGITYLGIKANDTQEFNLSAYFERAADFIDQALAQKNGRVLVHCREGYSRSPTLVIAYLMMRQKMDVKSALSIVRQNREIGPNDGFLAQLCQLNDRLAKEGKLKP
Numbers stand for hits.

For O=C(O)c1cc(S(=O)(=O)N(Cc2ccccc2)c2ccc(Cl)cc2)ccc1Cl the results were PrP UTR inh inactive, MazF activator inactive, PfHsp40 yeast inactive, BJeLR viability inactive, PrPC TRFRET inactive and VHR inh abs inactive.
Screening CC(C)C[C@@H]1COc2cc(N3CCC[C@H]3CO)ccc2S(=O)(=O)N1 returned PrPC TRFRET inactive.
`COC(=O)C1=C(C)N(Cc2ccccc2C(F)(F)F)C(=NCc2cccc(C(F)(F)F)c2)NC1CCc1ccccc1` (stereo not drawn) gave PrPC TRFRET inactive.
`CC(=O)Nc1ccc(NC(=O)CN(C)CC(=O)Nc2ccccc2Br)cc1` gave PrP UTR inh inactive, MazF activator inactive, PfHsp40 yeast inactive, BJeLR viability inactive, PrPC TRFRET inactive and VHR inh abs inactive.
For Cc1nc2ccc(Cl)cn2c1[N+](=O)[O-] the results were MazF activator inactive and PrPC TRFRET inactive.
CCCCCC(=O)N1C[C@H](n2cc(COC(=O)c3ccccc3)nn2)[C@@H](O)C[C@@H]1c1ccc(Cl)cc1 was read as MazF activator inactive and PrPC TRFRET inactive.
`CCC(CC)c1nnc(NC(=O)c2c(-c3ccccc3)noc2C)s1` gave PrP UTR inh inactive, MazF activator inactive, PfHsp40 yeast inactive, BJeLR viability inactive, PrPC TRFRET inactive and VHR inh abs 50.
`O=Cc1ccc2ccc3cccnc3c2n1` gave PrP UTR inh inactive, MazF activator inactive, PfHsp40 yeast inactive, BJeLR viability inactive, PrPC TRFRET inactive and VHR inh abs 57.
`Nc1nc(N)c2cc(S(=O)(=O)c3cccc(C(F)(F)F)c3)ccc2n1` gave MazF activator inactive and PrPC TRFRET inactive.
COc1ccc(OC)c(N(CC(=O)NC2CC3CCC2C3)S(=O)(=O)c2ccccc2)c1 (stereo not drawn) was read as PrP UTR inh inactive, MazF activator inactive, PfHsp40 yeast inactive, BJeLR viability inactive, PrPC TRFRET inactive and VHR inh abs 59.
CCOc1ccc(C(=O)CCC(=O)NN2CCCCC2)cc1 was read as MazF activator inactive and PrPC TRFRET inactive.
For CCC(=O)N1CCN(c2ccc(NC(=O)c3cc4ccccc4o3)cc2Cl)CC1 the results were PrP UTR inh inactive, MazF activator inactive, PfHsp40 yeast inactive, BJeLR viability inactive, PrPC TRFRET 32 and VHR inh abs inactive.
Screening COC(=O)[C@H](CC(C)C)NC(=O)/C=C/[C@H]1O[C@@H](n2cc(C)c(=O)[nH]c2=O)C[C@@H]1O returned PrPC TRFRET inactive.
CC(=O)c1ccc(N2CCN(S(=O)(=O)c3ccc4c5c3CC(=O)N5CC(C)S4)CC2)cc1 (stereo not drawn) was read as PrP UTR inh inactive, MazF activator inactive, PfHsp40 yeast inactive, BJeLR viability inactive and VHR inh abs inactive.
Screening O=C(Oc1ccc2ccc(O)cc2c1)C1CCCCC1 returned PrP UTR inh inactive, MazF activator inactive, PfHsp40 yeast inactive, BJeLR viability inactive, PrPC TRFRET inactive and VHR inh abs inactive.
`Cc1ccc(-c2cc(NC=O)c3ncc(-c4cnn(C)c4)n3c2)cc1` gave PrPC TRFRET inactive.
Screening Cc1ccc(NC(=O)c2ccc([N+](=O)[O-])o2)c(C)c1 returned PrP UTR inh inactive, MazF activator inactive, PfHsp40 yeast inactive, BJeLR viability inactive, PrPC TRFRET inactive and VHR inh abs inactive.
Screening CCOC(=O)CN1C(=O)C2(OCCCO2)c2cc(Br)ccc21 returned PrP UTR inh inactive, MazF activator inactive, PfHsp40 yeast inactive, BJeLR viability inactive, PrPC TRFRET inactive and VHR inh abs 59.
`CCc1nc2ccc(C(=O)N(C)CCN(C)C)cn2c1N(C)Cc1cc2ccccc2s1` gave PrPC TRFRET inactive.
Screening O=C(CCNS(=O)(=O)c1ccc(OC(F)(F)F)cc1)N1CCCC1 returned PrP UTR inh inactive, MazF activator inactive, PfHsp40 yeast inactive and PrPC TRFRET inactive.
Screening NNC(=O)c1ccc([N+](=O)[O-])c(CS(=O)(=O)c2ccc(Cl)cc2)c1 returned PrP UTR inh inactive, MazF activator inactive, PfHsp40 yeast inactive, BJeLR viability inactive, PrPC TRFRET inactive and VHR inh abs inactive.
COc1ccccc1Nc1nc2c(C)cccc2cc1C#N was read as PrP UTR inh inactive, MazF activator 98, PfHsp40 yeast inactive, BJeLR viability inactive, PrPC TRFRET inactive and VHR inh abs inactive.
Screening CCOc1ccccc1C1CC(=O)Nc2cc(C)c(C)cc21 (stereo not drawn) returned PrP UTR inh inactive, MazF activator inactive, PfHsp40 yeast inactive, BJeLR viability inactive, PrPC TRFRET inactive and VHR inh abs inactive.
For CCCCC(=O)NC(c1ccco1)c1cc(Cl)c2cccnc2c1O (stereo not drawn) the results were PrP UTR inh inactive, MazF activator inactive, PfHsp40 yeast 359.7, BJeLR viability inactive, PrPC TRFRET inactive and VHR inh abs inactive.
S=C(NCc1ccco1)Nc1ccc(Br)cn1 was read as PrP UTR inh inactive, MazF activator inactive, PfHsp40 yeast inactive, BJeLR viability inactive, PrPC TRFRET inactive and VHR inh abs inactive.
O=C(O)c1ccc(N/N=C/c2c(F)cccc2Cl)cc1 was read as PrP UTR inh inactive, MazF activator inactive, PfHsp40 yeast 106, BJeLR viability inactive, PrPC TRFRET inactive and VHR inh abs inactive.
NC(=Nc1nc(-c2ccccn2)cc2ccccc12)c1ccccn1 was read as PrP UTR inh inactive, MazF activator inactive, PfHsp40 yeast 163 and PrPC TRFRET inactive.
`Cc1cccc(C2=NN(c3ccc(Br)cc3)[C@@H](C(=O)N3CCOC3=O)[C@@H]2c2ccc(F)cc2)c1` gave PrP UTR inh inactive, MazF activator inactive, PfHsp40 yeast inactive, BJeLR viability inactive, PrPC TRFRET inactive and VHR inh abs inactive.
Screening COc1cc(CCC(=O)OCC(=O)N(CCC#N)c2ccccc2)cc(OC)c1OC returned PrP UTR inh inactive, MazF activator inactive, PfHsp40 yeast inactive, BJeLR viability inactive, PrPC TRFRET inactive and VHR inh abs inactive.
O=C(NCc1ccccc1)c1ccc(CS(=O)(=O)Cc2ccc(F)cc2)o1 was read as PrP UTR inh inactive, MazF activator inactive, PfHsp40 yeast inactive, BJeLR viability inactive, PrPC TRFRET inactive and VHR inh abs 60.
For COCCN=C1NN=C(c2cc(C)n(CC3CCCO3)c2C)CS1 (stereo not drawn) the results were PrP UTR inh inactive, MazF activator inactive, PfHsp40 yeast inactive, BJeLR viability inactive, PrPC TRFRET inactive and VHR inh abs inactive.
COc1ccccc1C(=O)N/C(N)=N/c1nc2ccccc2o1 was read as PrP UTR inh inactive, MazF activator 61, PfHsp40 yeast inactive, BJeLR viability inactive, PrPC TRFRET inactive and VHR inh abs inactive.
